# Assay outcomes: PubChem, The Scripps Research Institute Molecular Screening Center
# Sampled rows, rich in hits. Any-hit rate of the full collection: about 1.8%.
# LYPLA1 inh: LYPLA1 inhibitors, primary screen, counter-screen for PME1 inhibitor project, biochemical, fluorescence polarization, FP-Rh probe ABPP; Acyl-protein thioesterase 1 (Homo sapiens), O75608; recombinant LYPLA1; inhibition, % at 5.9 µM; 320,000 tested, 0.16% active; AID 2174, 2009;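 active means inhibition above the mean of all tested compounds plus 3 SD, set per campaign, cut at about 14% in these data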;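 further: inhibitors block serine hydrolase probe labeling of LYPLA1 so polarization falls; 0% = enzyme with DMSO and 100% = wells lacking LYPLA1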
# PAD4 inh: human PAD4 inhibitors, primary screen, biochemical, fluorescence polarization, 1536-well format; inhibition, % at 6.36 µM; AID 485272, 2010; recombinant PAD4, RCA probe fluorescence polarization; 330,000 tested, 0.41% active; Protein-arginine deiminase type-4 (Homo sapiens), Q9UM07;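 active means percent inhibition above a cutoff equal to the mean of all tested compounds plus 3 SD, cut at about 15% in these data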;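 further: 0% = PAD4 with RCA probe and DMSO and 100% = probe without PAD4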
# Target sequence (Q9UM07 whole entry, looked up): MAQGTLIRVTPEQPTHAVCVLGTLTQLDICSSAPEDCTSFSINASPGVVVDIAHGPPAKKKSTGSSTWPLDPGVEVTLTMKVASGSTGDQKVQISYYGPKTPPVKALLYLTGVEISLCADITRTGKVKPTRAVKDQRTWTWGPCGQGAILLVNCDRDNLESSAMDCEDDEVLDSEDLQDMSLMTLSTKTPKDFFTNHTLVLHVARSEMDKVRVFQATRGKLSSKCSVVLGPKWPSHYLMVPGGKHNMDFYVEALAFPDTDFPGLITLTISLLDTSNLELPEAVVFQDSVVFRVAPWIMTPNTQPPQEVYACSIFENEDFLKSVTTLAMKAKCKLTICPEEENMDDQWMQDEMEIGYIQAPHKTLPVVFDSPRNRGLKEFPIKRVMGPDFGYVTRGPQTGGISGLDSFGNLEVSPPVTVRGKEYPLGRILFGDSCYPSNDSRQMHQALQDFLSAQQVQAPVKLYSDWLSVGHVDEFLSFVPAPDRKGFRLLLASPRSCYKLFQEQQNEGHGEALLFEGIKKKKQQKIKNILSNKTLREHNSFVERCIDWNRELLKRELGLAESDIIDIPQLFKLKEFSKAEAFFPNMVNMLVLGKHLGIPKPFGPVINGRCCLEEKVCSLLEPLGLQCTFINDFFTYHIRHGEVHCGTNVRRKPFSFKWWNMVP
# LYPLA2 inh: LYPLA2 inhibitors, primary screen, counter-screen for PME1 inhibitor project, biochemical, fluorescence polarization, FP-Rh probe ABPP; Acyl-protein thioesterase 2 (Homo sapiens), O95372; recombinant LYPLA2; inhibition, % at 5.9 µM; 320,000 tested, 0.38% active; AID 2177, 2009;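 active means inhibition above the screen-wide mean plus 3 SD, limit set per campaign, cut at about 26% in these data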;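 further: 0% = LYPLA2 with DMSO and 100% = wells lacking LYPLA2 enzyme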
# Fam108B inh: mouse Fam108B serine hydrolase inhibitors, primary screen, counter-screen for RBBP9 inhibitor project, biochemical, fluorescence polarization | recombinant Fam108B, FP-Rh probe fluorescence polarization | inhibition, % at 9.51 µM | 300,000 tested, 0.33% active | AID 1947, 2009;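 active means inhibition above the screen mean inhibition plus 3 SD, computed separately per campaign, cut at about 18% in these data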;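 further: inhibitors lower polarization as less probe binds the enzyme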
# GSTO1 inh: inhibitors of recombinant GSTO1, primary screen, counter-screen for RBBP9 inhibitor project, biochemical, fluorescence polarization; Glutathione S-transferase omega-1 (Homo sapiens), P78417; activity-based probe fluorescence polarization; inhibition, % at 5.96 µM; 300,000 tested, 1.1% active;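 active means inhibition above the campaign mean inhibition plus 3 SD, cut at about 35% in these data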;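 further: 0% = GSTO1-1 with DMSO and 100% = wells lacking GSTO1-1 enzyme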
# PME-1 inh: PME-1 inhibitors via competitive probe labeling, primary screen, biochemical, fluorescence polarization, FP-Rh probe, HTS. Protein phosphatase methylesterase 1 (Homo sapiens), Q9Y570. recombinant PME-1. inhibition, % at 5.9 µM. 320,000 tested, 0.53% active. AID 2130, 2009;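 active means inhibition above the campaign mean of all compounds plus 3 SD, cut at about 26% in these data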;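 further: competitive labeling of PME-1 active site by serine hydrolase directed probe; 0% = PME-1 with DMSO and 100% = wells lacking PME-1 enzyme; inhibitors block probe labeling so polarization falls and inhibition rises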
# LYPLA2 confirm: LYPLA2 inhibitors, retest, confirmation, counter-screen for PME1 inhibitor project, biochemical, fluorescence polarization, FP-Rh probe ABPP | inhibition, % at 5.9 µM | shares compounds with LYPLA2 inh | recombinant LYPLA2 | 1,100 tested, 72% active;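 active means mean inhibition across replicates above the hit cutoff set in the primary screen, cut at about 26% in these data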;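 further: blocked labeling of the enzyme by serine hydrolase FP-Rh probe lowers polarization; 0% = enzyme with DMSO and 100% = wells lacking LYPLA2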
# LYPLA2 ABPP: LYPLA2 inhibitors in proteome, late-stage follow-up, gel-based competitive ABPP, fluorescence, assay provider; 150 tested, 30% active; rhLYPLA2 in mouse brain proteome, gel ABPP FP-Rh; inhibition, % at 20 µM; shares compounds with LYPLA2 inh;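 active means inhibition of LYPLA2 enzyme probe labeling above about 50%, limit read from the data; inactive means inhibition below that limit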;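 further: loss of FP-Rh probe labeling of the LYPLA2 gel band measured as band density; 0% = DMSO only control band and 100% = blank gel background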
# * marks the source's active call; other numbers are inactive results; nt = not tested or not shown.
SMILES,LYPLA1 inh,PAD4 inh,LYPLA2 inh,Fam108B inh,GSTO1 inh,PME-1 inh,LYPLA2 confirm,others
COc1ccc2ccccc2c1CNCCN1CCOCC1,-2,1,0,-3,10,0,nt,
CC(C)Cc1ccc(CN2CCCC(NC(=O)c3cccc(-n4cnnc4)c3)C2)cc1 (centres undefined),-5,-3,-9,1,2,-2,nt,
NC(=O)Cn1cnc2c(nnn2-c2ccc(F)cc2)c1=O,0,0,4,-1,3,3,nt,
O=C(O)CN1C(=O)/C(=C\c2cc(Br)ccc2OCc2ccc([N+](=O)[O-])cc2)SC1=S,2,-5,62*,13,-2,15,64*,
CCC(=O)Nc1ccc(N2CCCCC2)cc1,1,0,-2,5,3,1,nt,
CCn1c(SCC(=O)c2ccc(F)cc2)nnc1-c1ccoc1C,5,-2,35*,-2,8,-1,-3,
COc1ccccc1C(=O)Nc1ccc(S(=O)(=O)Nc2cc(C)nc(C)n2)cc1,0,3,3,0,0,-3,nt,
CC(=O)N1CCN(C(=O)CCc2nnc(CCCCc3ccccc3)o2)CC1,-3,-7,-5,-3,10,-3,nt,
Cc1cc(C(=O)COC(=O)COc2ccc(C#N)cc2)c(C)n1C1CC1,1,-6,10,0,8,4,nt,
O=C(Nc1cccc([N+](=O)[O-])c1)Nc1cccc([N+](=O)[O-])c1,-21,0,-25,-5,-7,-7,nt,
Cc1ccc(NC(=O)CN2C(=O)S/C(=C\c3cccn3-c3cccc(C(=O)O)c3)C2=O)cc1C,-9,-2,36*,-2,-3,-11,43*,
COc1cc(/C=C2\SC(=O)N(CC(=O)Nc3cccc(C)c3)C2=O)ccc1OC(C)C(=O)O (centres undefined),-3,2,74*,-5,3,-3,74*,LYPLA2 ABPP=80*
COc1ccc(N2CCN(C(=O)CN(C)S(=O)(=O)c3ccc4c(c3)c(=O)n(C)c(=O)n4C)CC2)cc1,6,-3,61*,4,2,3,51*,LYPLA2 ABPP=14
Cc1ccc(C(=O)N2CCN(c3ccc(NC(=O)c4cccnc4)cc3)CC2)cc1,0,0,17,4,5,-8,nt,
CCOc1ccc(/C=N/Nc2cc(C)nc(N3CCOCC3)n2)cc1,-5,0,-3,4,0,8,nt,
CC(NC(=O)CN1CCOCC1)c1ccccc1 (centres undefined),-3,-5,-5,0,10,16,nt,
Cc1ccc(-n2c(C)cc(C(=O)COc3cccnc3[N+](=O)[O-])c2C)cc1,0,-6,31*,5,21,-2,21,
COc1ccc(-n2c(C)cc(C(=O)Cn3c(NCCO)nc4ccccc43)c2C)cc1,2,-5,56*,-3,3,-2,62*,LYPLA2 ABPP=29
CN(CC(=O)N1CCN(c2ccc(F)cc2)CC1)S(=O)(=O)c1ccc2c(c1)c(=O)n(C)c(=O)n2C,0,-1,8,0,-3,-5,nt,
O=C(CCCN1CCC(O)(c2cccc(C(F)(F)F)c2)CC1)c1ccc(F)cc1,0,-2,72*,-3,4,1,68*,
CCN1CCCC1Cn1cnc2c([nH]c3ccc(OC)cc32)c1=O (centres undefined),0,-4,3,-3,6,-3,nt,
COc1ccccc1NS(=O)(=O)c1cc([N+](=O)[O-])ccc1N/N=C/c1c(C)[nH]c2ccccc12,-8,-6,-1,18,3,11,nt,
